# Nrf2 activator = activates Nrf2 signaling. AID 624171. Potency, µM (titrated, usually from 46.1 µM), for the others: at the top dose activation, actives largely listed as activators. actives 0.31% (n = 410,000). AREc32 ARE-luciferase reporter (MCF7-derived line), luminescence, 24 h; further: potency means the concentration at half of the fitted maximal effect; % of control where 0% means no effect; nearly all actives have a fitted effect of over 65% in size
#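 Steps: seed AREc32_Fluc cells (1000/well, 5% FBS OPTI-MEM); incubate overnight at 37 deg C; add 23 nL compound; incubate 24 hr; add Steady-Glo; hold 30 min RT; read luminescence.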
# 12-LOX inh = ALOX12 (human) lipoxygenase inhibition; purified 12hLO, xylenol orange hydroperoxide absorbance; Potency, µM (series often up to 108 µM), for inactives: top-dose activity change, negative = inhibition, hits mostly inhibitors; actives 1.1% (n = 580,000); AID 1671190; further: potency means the concentration at half of the fitted maximal effect; on the % scale 0 is the no-effect control and ±100 the full control effect
#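 Purified human 12hLO (150 nM final) in 25 mM Hepes, 0.01% Triton X-100, pH 7.0 was preincubated 15 min at room temperature with compound. Then 40 uM arachidonic acid was added, 30 min. Hydroperoxide was read by Fe-XO absorbance ratio 573/405 nm.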
# LDHA inh = inhibitors of human lactate dehydrogenase A; purified LDHA, NADH/diaphorase-resazurin fluorescence; hits give low values; activity change, % (values are at about 110 or 230 µM); actives 0.15% (n = 480,000); AID 1347041; in the data active means activity change below about -30%; inconclusive means mostly about -25% to -30%;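 further: plate controls were DMSO wells for no effect and wells without enzyme for full effect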
#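 Remaining NADH was detected by diaphorase (0.133 mg/mL) converting 37 µM resazurin to fluorescent resorufin, read at 0 and 20 minutes. The preceding 5-minute room-temperature reaction used 2 nM LDHA, 0.2 mM sodium pyruvate and 0.06 mM NADH at pH 7.4.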
# ERG Ets-DNA blk = ERG Ets/DNA interaction inhibition; P11308; fluorescence polarization, His-ERG Ets domain / labelled DNA; Potency, µM (top dose mostly 76.9 µM), inactives show at the highest dose FP activity, negative = inhibition, usual class: inhibitors; actives 0.028% (n = 370,000); active means well fitted inhibition curve with a large enough effect in the polarisation, with a control signal flat; inconclusive means small, poorly fitted or top-dose-only effect, or effect the other way, or a change in a side signal; inactive means no such curve, though single readings can be large or run the other way; the % refers to the polarisation;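 further: polarization taken with two DNA probes labelled with fluorescein and Texas red; potency means the concentration at half of the fitted maximal effect; % of control where 0% means no effect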
# Target sequence (P11308 whole entry, looked up, the tested form may be a part): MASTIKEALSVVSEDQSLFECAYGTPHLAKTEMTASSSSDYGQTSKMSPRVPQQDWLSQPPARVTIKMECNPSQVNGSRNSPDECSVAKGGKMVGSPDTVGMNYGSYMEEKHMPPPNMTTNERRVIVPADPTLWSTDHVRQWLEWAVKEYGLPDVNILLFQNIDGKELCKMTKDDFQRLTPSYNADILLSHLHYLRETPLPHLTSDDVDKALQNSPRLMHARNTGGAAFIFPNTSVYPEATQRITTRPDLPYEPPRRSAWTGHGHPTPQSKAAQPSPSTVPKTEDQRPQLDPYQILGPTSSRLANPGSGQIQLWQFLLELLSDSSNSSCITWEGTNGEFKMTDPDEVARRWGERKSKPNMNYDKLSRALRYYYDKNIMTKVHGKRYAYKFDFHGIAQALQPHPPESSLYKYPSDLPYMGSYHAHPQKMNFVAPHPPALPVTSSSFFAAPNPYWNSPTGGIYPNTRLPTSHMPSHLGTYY
#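 His-tagged ERG Ets domain (1 uM in the protein solution; 300mM KCl, 50mM Tris-HCl, 1mM EDTA, 1mM DTT, pH 7.5) received compound, then a probe mix of 5 nM fluorescein-DNA and 100nM Texas-615-DNA. Fluorescence polarization was read for both dyes.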
# A549 tox-1 = kills or reduces viability of A549 cells in Nrf2 counter-screen; A549 ARE-Fluc cells, CellTiter-Fluor viability, 18-24 h; Potency, µM (highest dose often 46 µM), for inactives: at the highest dose activity change, negative = cytotoxicity, hits mostly inhibitors; actives 0.16% (n = 390,000); AID 504648; further: potency means the concentration at half of the fitted maximal effect; on the % scale 0 is the no-effect control and ±100 the full control effect
#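 Cytotoxicity counterscreen: CellTiter-Fluor fluorescence was measured in A549 ARE_Fluc cells after 18-24 h of compound exposure in a concentration series. The subsequent BugLite luminescent read reports ARE-luciferase activity.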
# Nrf2 block = Nrf2 pathway inhibition; A549 ARE-Fluc reporter, luciferase luminescence, 18-24 h; Potency, µM (highest dose often 46 µM), for the others: at the top dose activity change, negative = inhibition, most hits filed as inhibitors; actives 2.1% (n = 360,000); AID 504444; further: potency means the concentration at half of the fitted maximal effect; on the % scale 0 is the no-effect control and ±100 the full control effect; nearly all actives have a fitted effect of over 60% in size
#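 A549 ARE_Fluc cells (5000/well, 5% FBS OPTI-MEM) pre-incubated 2 h, then treated with compounds 18-24 h at 37C/5% CO2 in concentration-response. CellTiter-Fluor viability read first; BugLite luciferase luminescence after 15 min at room temperature gives Nrf2 activity.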
# FLuc counter 3 = blocks purified firefly luciferase in Nrf2 counterscreen | Potency, µM (highest dose often 57.5 µM), for inactives: at the highest dose activity change, negative = inhibition, hits mostly inhibitors | shares compounds with Nrf2 block | actives 4% (n = 1,400) | AID 720522 | purified firefly luciferase, luminescence inhibition; further: potency means the concentration at half of the fitted maximal effect; on the % scale 0 is the no-effect control and ±100 the full control effect; nearly all actives have a fitted effect of over 65% in size
# A549 tox-2 = A549 cytotoxicity, Nrf2 inhibitor counterscreen | Potency, µM (series often up to 46.1 µM), inactives show at the top dose activity change, negative = cytotoxicity, actives largely listed as inhibitors | actives 2% (n = 1,400) | shares compounds with Nrf2 block | AID 720523 | A549 ARE-Fluc cells, cytotoxicity counterscreen;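 further: potency means the concentration at half of the fitted maximal effect; cells exposed to compounds for 18 to 24 hours; on the % scale 0 is the no-effect control and ±100 the full control effect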
# ARE-Fluc inh = Nrf2 inhibition confirmed, A549 ARE-luciferase; shares compounds with Nrf2 block; A549 ARE-firefly luciferase reporter, luminescence; Potency, µM (titrated, usually from 46.1 µM), for the others: at the top dose activity change, negative = inhibition, most hits filed as inhibitors; actives 74% (n = 1,400); further: potency means the concentration at half of the fitted maximal effect; on the % scale 0 is the no-effect control and ±100 the full control effect; nearly all actives have a fitted effect of over 65% in size
# * hit, by the source's call; ? = inconclusive; / = no result shown. Most compounds without a hit are left out; they make up all but 2.7% or so of the library. Unless noted, the call rests on the fitted dose curve; in most records, active means well fitted curve in the direction sought with a large enough effect; inconclusive means small, poorly fitted or top-dose-only effect, or another doubt; inactive means no such curve, though single readings can be large; an effect the other way counts as inactive or inconclusive.
SMILES,Nrf2 activator,12-LOX inh,LDHA inh,ERG Ets-DNA blk,A549 tox-1,Nrf2 block,FLuc counter 3,A549 tox-2,ARE-Fluc inh
CCOC(=O)c1cc2cc(Oc3ccccc3)ccc2[nH]1,/,?,7,/,/,/,/,/,/
O=C(O)c1c(Cl)c(Cl)c(Cl)c(Cl)c1C(=O)N1CCCCCC1,0%,-3%,-8,3%,-17%,-2%,/,/,/
CC12C=CC(=O)C=C1CCC1C2C(O)CC2(C)C1CCC2(O)C(=O)CO (configuration not stated),-1%,27%,-7,-9%,-1%,0.058µM*,4%,-3%,0.1µM*
CN(C)c1ccc(/C=C/c2cc(/C=C/c3ccc(N(C)C)cc3)c3ccccc3n2)cc1,/,/,4,/,/,/,0.17µM*,-12%,0.58µM*
Cc1cc2cc(CN(Cc3ccco3)S(=O)(=O)c3c(C)ccc4nsnc34)c(=O)[nH]c2cc1C,0%,-27%,3,2%,-21%,2.3µM*,?,-30%,3.3µM*
O=C(c1cc(COc2ccc3ncccc3c2)on1)N1CCCCCC1,2%,-1%,-2,3%,-19%,3.7µM*,?,0%,6.5µM*
Cc1ccc(-c2cc(C(=O)O)c3cc(Br)ccc3n2)cc1,/,-3%,1,/,/,/,/,/,/
Cc1cccc(Nc2nc(-c3c(C)nc4ccccn34)cs2)c1,7%,-26%,10,/,-24%,9.2µM*,-28%,-21%,6.5µM*
CC(=O)N(C)c1ccc(OCC(O)Cn2c(C)nc3ccccc32)cc1 (configuration not stated),0%,-2%,-4,-8%,-18%,9.2µM*,1%,7%,?
Cc1ccc(C(=O)NNC(=S)NC(=O)COc2ccccc2)cc1,2%,?,-3,/,1%,5%,/,/,/
Cc1ccc(C(CNC(=O)COc2ccccc2C)N2CCCCCC2)cc1 (configuration not stated),/,?,10,/,/,/,/,/,/
Cc1ccccc1C(=O)N1CCC(C(=O)Nc2ccc(S(=O)(=O)N3CCOCC3)cc2)CC1,0%,-4%,-6,-6%,0%,-9%,/,/,/
Cc1c(C(=O)c2ccc(Cl)cc2)oc2cc(NC(=O)c3ccncc3)ccc12,/,?,-11,/,/,/,/,/,/
Cc1ccnc(NC(=O)CCCOc2cc(=O)n(C)c3ccccc23)c1,0%,-73%,-1,-3%,?,4.1µM*,-12%,?,5.8µM*
COc1ccc(/C=N\NC(=O)c2ccccc2Br)cc1COc1c(F)c(F)cc(F)c1F,2%,42%,0,2%,?,5.2µM*,1%,-7%,?
CCc1ccc(CNC(=O)c2ccc(-c3nc(CSc4ccc(C)cc4)c(C)o3)cc2)cc1,-1%,?,-2,2%,-4%,?,/,/,/
CCN(CC)c1ccc(/C=C/c2ccccn2)cc1,/,/,/,/,/,/,-13%,9.2µM*,1.6µM*
CCCNc1nc2ccccc2nc1C(=O)Nc1c(C)cccc1CC,/,?,5,/,/,/,/,/,/
CCCCCn1c2c(c(=N)c3ccccc31)CCC2,0%,?,-12,7%,-5%,2.6µM*,2%,-10%,4.1µM*
CCOc1ccc2c(c1)cc(C(=O)NCCOc1ccccc1)n2C,/,4%,-4,/,/,/,/,/,/
CCc1nnc(NC(=O)c2ccc(OCc3c(C)noc3C)c(OC)c2)s1,0%,-6%,2,8%,0%,5.8µM*,2%,5%,15%
Cc1ccccc1C(=O)N1CCN(c2ccc(NC(=O)c3ccc4c(c3)OCO4)cc2)CC1,0%,-2%,-7,-1%,-12%,9.2µM*,-12%,-4%,7.3µM*
COCC(C)n1c(C)cc(C(=O)COc2ccc(N(C)S(=O)(=O)c3ccc(NC(C)=O)cc3)cc2)c1C (configuration not stated),10%,16%,3,-2%,2%,-7%,/,/,/
Cc1c(NC(=O)/C(C#N)=C/c2ccc(-c3cc(Cl)ccc3Cl)o2)c(=O)n(-c2ccccc2)n1C,0%,10%,-7,/,?,?,/,/,/
Cc1cc2c(cc1C)C(=O)NC(C)(C)C2,0%,20%,-1,2%,0%,7.3µM*,-1%,0%,18%
SMILES,Nrf2 activator,12-LOX inh,LDHA inh,ERG Ets-DNA blk,A549 tox-1,Nrf2 block,FLuc counter 3,A549 tox-2,ARE-Fluc inh
COc1ccccc1Nc1nc(NCCCN(C)C)nc(N)c1[N+](=O)[O-],4%,-13%,-6,?,8%,-28%,/,/,/
CCc1cccc(NC(=O)C2CCN(S(=O)(=O)c3ccc4c(c3)CC(C)N4C(C)=O)CC2)c1 (configuration not stated),-1%,3%,-7,7%,-19%,7.3µM*,0%,-6%,9.2µM*
COc1cccc(-c2noc(-c3occc3Br)n2)c1,/,12%,1,/,/,/,/,/,/
O=C(c1ccc(Cl)cc1Cl)N(CCS(=O)(=O)N1CCCC1)Cc1cccnc1,/,?,7,/,/,/,/,/,/
Clc1ccc(-n2cc(-c3ccccc3)cc2-c2ccccc2)cc1,/,?,-1,/,/,/,/,/,/
O=C(N/N=C\c1ccc(Cl)cc1)C1=NOC2COC3(CCN(c4ccc([N+](=O)[O-])cc4)CC3)OCC12 (configuration not stated),0%,-22%,-3,11%,?,2.6µM*,-1%,-12%,/
N=c1ccn2c(n1)O[C@H]1[C@H](O)[C@@H](CO)O[C@H]12,-1%,-19%,0,-6%,-9%,0.18µM*,2%,-9%,0.092µM*
CCCCCCCCCCCCCCCC(=O)Nc1ccn(C2OC(CO)C(O)C2O)c(=O)n1 (configuration not stated),0%,-12%,-7,11%,-3%,?,0%,-11%,0.82µM*
Cn1cc(C(=O)NCCc2noc(-c3ccncc3)n2)cn1,/,22%,/,/,/,/,/,/,/
CN(Cc1ccc(OC(F)F)cc1)C(=O)c1cccc(S(=O)(=O)N2CCN(c3ccccc3)CC2)c1,0%,61%,-4,-7%,-17%,4.6µM*,-2%,2%,/

# Source: PubChem BioAssay (National Center for Advancing Translational Sciences (NCATS))
